Compound activity deposited in PubChem by National Center for Advancing Translational Sciences (NCATS).
IL1B secr inh – inhibitors of inflammasome signaling (IL-1 beta secretion); THP-1 LPS/ATP IL-1B secretion, AlphaLISA, 16 h; stronger effect = lower value; activity change, % at 57.5 µM; 360,000 compounds, 4.7% hits; AID 743279; in the data active means activity change below about -50%; inconclusive means mostly about -30% to -49%
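THP-1 cells pretreated 1 hr with compounds (up to 57.5 uM final), then stimulated with LPS (250 ng/mL final) plus ATP (1.25 mM final); secreted IL-1B measured by AlphaLISA after 16 hr, decreased signal indicating inhibition.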
ALOX12 inh – inhibitors of human 12S-lipoxygenase ALOX12; P18054; purified 12hLO, xylenol orange hydroperoxide absorbance; Potency, µM (highest dose often 108 µM), hits mostly inhibitors; 580,000 compounds, 1.1% hits; AID 1671190
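Purified human 12hLO (150 nM final) in 25 mM Hepes, 0.01% Triton X-100, pH 7.0 was preincubated 15 min at room temperature with compound. Then 40 uM arachidonic acid was added, 30 min. Hydroperoxide was read by Fe-XO absorbance ratio 573/405 nm.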
DT40 TDP1 no CPT – qHTS for Inhibitors of human tyrosyl-DNA phosphodiesterase 1 (TDP1): qHTS in cells in absence of CPT; DT40 Tdp1-/- hTDP1 cells, no CPT, ATP luminescence, 48 h; Potency, µM (top dose mostly 46.2 µM), usual class: inhibitors; 420,000 compounds, 15% hits; further: nearly all actives have a fitted effect of over 55% in size
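Chicken DT40 Tdp1-/- cells stably complemented with human TDP1 were seeded at 400 cells/well with DMSO in place of 20 nM camptothecin. After compound pinning, cells grew at least 48 hr at 37 °C; viability read by CellTiter-Glo luminescence.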
HT1080-NT tox – kills 2HG-producing HT-1080-NT fibrosarcoma cells; HT-1080-NT fibrosarcoma viability, CellTiter-Glo ATP luminescence, 48 h; Potency, µM (top dose mostly 46.1 µM), hits mostly cytotoxic; 360,000 compounds, 1.6% hits;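 further: NT is the 2HG producing partner of a matched IDH1 knockdown line; nearly all actives have a fitted effect of over 55% in size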
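HT-1080-NT fibrosarcoma cells (2HG-overproducing), 750 cells/well in RPMI with 5% FBS, dosed after 2 h and incubated 48 h at 37C. CellTiter-Glo luminescence normalized to DMSO and no-cell wells; concentration-response curves fitted and classed.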
HT1080 IDH1KD tx – HT-1080 IDH1 knockdown cell toxicity (counter line). AID 686971. 360,000 compounds, 2% hits. HT-1080 IDH1 knockdown viability, ATP luminescence, 48 h. Potency, µM (top dose mostly 46.1 µM), actives largely listed as cytotoxic
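% activity derives from luminescence (CellTiter-Glo), normalised to DMSO and no-cell wells. HT-1080-IDH1KD cells, 750/well, had 48 h compound exposure at 37 °C.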
TDP1 cell CPT – DT40-hTDP1 cell growth loss with CPT | chicken DT40 Tdp1-/-;hTDP1 cells + 20 nM CPT, ATP luminescence, 48 h | Potency, µM (series often up to 46.2 µM), hits mostly inhibitors | 420,000 compounds, 12% hits; further: nearly all actives have a fitted effect of over 55% in size
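Cell growth measured by CellTiter-Glo luminescence after a minimum 48 h, 37 C compound exposure with 20 nM CPT in Tdp1-knockout DT40 cells stably expressing hTDP1, seeded 400/well; qHTS titration format.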
Hits are given with their value; – = inactive; ? = inconclusive; · = no result given; [ ] = dose if it differs, or a comment. The sample as a whole holds a higher share of hits than the screen did. Unless noted, the call rests on the fitted dose curve; in most records, active means well fitted curve in the direction sought with a large enough effect; inconclusive means small, poorly fitted or top-dose-only effect, or another doubt; inactive means no such curve, though single readings can be large; an effect the other way counts as inactive or inconclusive.

SMILES	IL1B secr inh	ALOX12 inh	DT40 TDP1 no CPT	HT1080-NT tox	HT1080 IDH1KD tx	TDP1 cell CPT
NC1(c2ccccc2)CCCCC1	·	·	?	·	·	–
COc1ccc(C(=O)C(C)(C)NO)cc1	–	5µM	?	–	–	?
COC(=O)C1=C(c2ccccc2)C[C@@H]2CC[C@H]1N2C(=O)NCC1CC1	–	–	?	–	–	?
COc1ccc(-c2cc([C@H]3CN4CC[C@H]3C[C@@H]4CNC(=O)NC(C)C)nc(C)n2)cc1OC	·	31.6µM	·	·	·	·
COC(=O)C1=C(c2ccc(Cl)c(C(F)(F)F)c2)C[C@@H]2CC[C@H]1N2C(=O)N1CCOCC1	–	–	4.6µM	–	–	6.5µM
CC1CCC(NC(=O)c2cn(C)c3ccccc23)CC1 (stereo not drawn)	·	–	·	·	·	·
O=C(c1ccc2c3c(cccc13)CC2)C1CCCN(CC2CC2)C1 (stereo not drawn)	-117	–	23µM	?	16µM	18µM
CC(C)NC(=O)NC[C@H]1C[C@@H]2CCN1C[C@@H]2CN1CCCCC1	·	–	·	·	·	·
COC(=O)C1=C(c2cc3ccccc3s2)C[C@@H]2CC[C@H]1N2C	–	–	–	–	–	–
O=C1NC(=O)C(=Cc2ccc(-c3ccccc3[N+](=O)[O-])o2)C(=O)N1	·	?	13µM	?	–	7.3µM
COc1ccc(OCC(=O)N2CCN(C/C=C/c3ccccc3)CC2)cc1	–	–	?	–	–	?
CSc1ccc(CN2CCN(c3ccccc3C)CC2)cc1	–	?	?	–	–	?
Cc1ncc2c(n1)C[C@@H]1CC[C@H]2N1C(=O)NC(C)C	·	–	·	·	·	·
FC(F)(F)c1ccc2c(c1)N(CCCN1CCN(CCCl)CC1)c1ccccc1S2	-116.2	?	8.2µM	?	?	8.2µM
c1ccc(CCNCC2CCCO2)cc1 (stereo not drawn)	·	–	·	·	·	·
CCOc1ccc(C(=O)N2CCC3(CC2)NCc2ccccc2-n2ccnc23)cc1	·	–	·	·	·	·
N#C/C(=C\c1ccc(Cl)cc1)C(=O)Nc1ccc(Cl)cc1C(=O)c1ccccc1	·	–	·	·	·	·
COc1ccccc1C1Nc2ccccc2-n2c(-c3ccccc3)c3c(=O)n(C)c(=O)n(C)c3c21 (stereo not drawn)	·	–	6.5µM	·	·	–
C[C@H](CO)N1C[C@H](C)[C@H](CN(C)S(=O)(=O)c2ccccc2)Oc2ccc(NC(=O)NC3CCCCC3)cc2CC1=O	?	–	?	–	–	?
COCc1cn(C[C@H]2C[C@@H]3CCN2C[C@@H]3C(=O)NCc2ccco2)nn1	·	–	·	·	·	·
O=C(NCc1cccnc1)c1ccc(COc2ccc3c(c2)CCC3)o1	–	–	?	?	?	18.4µM
O=C(Nc1ccc2oc(-c3ccccc3F)nc2c1)c1ccc2c(c1)OCCO2	-54	–	15µM	13µM	?	10µM
O=C1CN(C(=O)c2cn(Cc3ccccc3)c3ccccc23)CCN1	·	–	·	·	·	·
O=C(CCc1nc2ccccc2s1)N1[C@H]2CC[C@@H]1c1cnc(-c3ccc(F)cc3)nc1C2	·	–	·	·	·	·
COC(=O)C1=C(c2ccc(F)cc2F)C[C@@H]2CC[C@H]1N2C(=O)N1CCC(O)(c2ccc(Cl)cc2)CC1	-78	–	18µM	–	–	21µM
SMILES	IL1B secr inh	ALOX12 inh	DT40 TDP1 no CPT	HT1080-NT tox	HT1080 IDH1KD tx	TDP1 cell CPT
CC(C)NC(=O)C(C)Cl (stereo not drawn)	·	–	·	·	·	·
O=C1NC(=O)C(CCc2ccncc2)(Cc2ccc3c(c2)OCO3)C(=O)N1CCc1ccccc1 (stereo not drawn)	–	–	21µM	–	?	?
CCCCCCCCCC(CC)c1ccc(S(=O)(=O)O)cc1 (stereo not drawn)	·	23µM	?	·	·	?
O=C(OCc1c(-c2ccccc2)ncc2ccccc12)c1ccc(C(F)(F)F)cc1	–	–	5.8µM	–	–	?
COc1ccccc1OCCNc1ccc([N+](=O)[O-])c2cccnc12	·	–	·	·	·	·
O=C1NC(=O)C(=Cc2cc3c(cc2[N+](=O)[O-])OCO3)C(=O)N1	–	?	?	–	–	–
